Assay [1] is described as follows: Nuclear factor erythroid 2-related factor 2/antioxidant responsive element (Nrf2/ARE) small molecule agonists: qHTS cell viability counter screen in human keratinocytes (AID 1919968; active = well fitted curve in the direction sought with a large enough effect in the repeat runs; an effect the other way counts as inactive or inconclusive; note: nearly all actives have a fitted effect of over 55% in size). In short, it runs like this: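 Viability counter-screen: KeratinoSens reporter cells, DMSO-delivered compounds, 23 h at 37 C, CellTiter-Fluor fluorescence.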
A short description of assay [2]: Nuclear factor erythroid 2-related factor 2/antioxidant responsive element (Nrf2/ARE) small molecule agonists: luciferase reporter gene qHTS assay in human keratinocytes (AID 1919969). Note: nearly all actives have a fitted effect of over 35% in size. Note: potency is the fitted concentration of half-maximal effect. A general note: Reporter assays use an easily measured gene product as a stand-in for the process of interest.
The target in assay [3] is Gonadotropin-releasing hormone receptor (Homo sapiens) (UniProt P30968). The assay can be described thus: Human gonadotropin-releasing hormone receptor (GnRHR) small molecule agonists, calcium flux assay in GnRHR-HEK293 cells (AID 1920063). Note: nearly all actives have a fitted effect of over 35% in size. In short, it runs like this: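 Tox21-format agonist screen using human GnRHR-expressing HEK293 cells and a fluorescent calcium dye; kinetic 3-min fluorescence reading after compound addition, 15-point concentration series run in triplicate.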
A general note: Calcium assays in cells follow changes in intracellular calcium, usually with a dye or a luminescent sensor.

Assay [4] deals with KiSS-1 receptor (Homo sapiens) (UniProt Q969F8). In words: Human kisspeptin (KISS1R) small molecule agonists, calcium flux assay in KISS1R-HEK293 cells (AID 1920064; active = well fitted curve in the direction sought with a large enough effect in the repeat runs; an effect the other way counts as inactive or inconclusive). In short, it runs like this: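 Intracellular calcium mobilization in KISS1R-HEK293 cells was recorded by fluorescence (Ex/Em 480/540) for 3 min following compound addition to cells pre-loaded 1 h with calcium dye.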

Assay [5] is described as follows: G protein-coupled receptor (GPCR) small molecule agonists, calcium flux assay: HEK293 wild type cell line counter screen (AID 1920065). In short, it runs like this:
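In this agonist-mode screen, ATP is the positive control and DMSO the vehicle. Cells grow 18 h before a 1 h dye incubation at 37 C; signal is taken at Ex/Em 480/540 over 3 min.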

Assay [6] is described as follows: p53 small molecule agonists, cell-based qHTS assay with human liver microsomes (AID 1963577).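 Note: p53 response element beta-lactamase reporter cells with liver microsomes plus NADPH.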 In short, it runs like this: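 With metabolic activation: human liver microsomes (0.5 mg/mL final) plus NADPH (0.5 mg/mL final) added alongside compounds to p53RE-bla cells; 16 h 37 C exposure; beta-lactamase read by LiveBLAzer fluorescence.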
A short description of assay [7]: p53 small molecule agonists, cell-based qHTS assay with rat liver microsomes (AID 1963578). In short, it runs like this:
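Metabolic activation by rat liver microsomes and NADPH, each 0.5 mg/mL final, added right after compounds to p53RE-bla reporter cells (4,000/well, plated 5 h earlier). 16 h at 37 C, then LiveBLAzer substrate for 2 h at room temperature in the dark; fluorescence read-out.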

The nature of assay [8]: p53 small molecule agonists, cell-based qHTS assay with human liver microsomes: qHTS cell viability counter screen (AID 1963579). Note: nearly all actives have a fitted effect of over 45% in size. In short, it runs like this:
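Metabolic activation used human liver microsomes and NADPH, both 0.5 mg/mL final, over 16 hours at 37 C on p53RE-bla cells (4,000/well). Cytotoxicity measured by CellTiter-Glo luminescence, 30 min at room temperature.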
(In qHTS, concentration-response curves come from the screen itself.)

Assay [9] can be described thus: p53 small molecule agonists, cell-based qHTS assay with rat liver microsomes: qHTS cell viability counter screen (AID 1963580). Note: nearly all actives have a fitted effect of over 45% in size. In short, it runs like this: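 p53RE-bla HCT-116 cells were exposed 16 h at 37 C to compounds with rat liver microsomes (0.5 mg/mL) and NADPH (0.5 mg/mL). Viability was measured in the same wells as ATP content by CellTiter-Glo luminescence.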

Assay [10] in a line: p53 small molecule agonists, cell-based qHTS assay: qHTS cell viability counter screen (AID 1963581). Note: nearly all actives have a fitted effect of over 45% in size. In short, it runs like this: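 Compounds are pinned onto HCT-116 p53RE-bla cells and left 16 h at 37 C. Following the reporter FRET read, ATP is quantified by CellTiter-Glo luminescence after 30 min at room temperature.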
A short description of assay [11]: p53 small molecule agonists, cell-based qHTS assay (AID 1963582; active = well fitted activation curve with a large enough effect in the signal ratio in the repeat runs, not every such curve was filed as active; the % refers to the signal ratio). In short, it runs like this:
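Agonist activity was scored from beta-lactamase FRET fluorescence in p53RE-bla cells treated 16 h at 37 C with compounds in DMSO, substrate incubation being 2 h at room temperature.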

For assay [12], the target named is 5-hydroxytryptamine receptor 2A (Homo sapiens) (UniProt P28223). The assay can be described thus: 5-hydroxytryptamine receptor 2A (HTR2A) small molecule antagonists, cell-based qHTS assay (AID 1963586). Note: nearly all actives have a fitted effect of over 45% in size. In short, it runs like this: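 Antagonist-mode intracellular calcium assay: DOI (4 nM) added after 5 min compound pre-incubation at room temperature to dye-loaded HTR2A-CHO cells. Fluorescence followed for 3 min, sampled every second.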

Assay [13] has the same target. In words: 5-hydroxytryptamine receptor 2A (HTR2A) small molecule agonists, cell-based qHTS assay (AID 1963587). Note: nearly all actives have a fitted effect of over 30% in size. In short, it runs like this: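 CHO cells stably expressing human HTR2A, plated 18 h, loaded with calcium dye 1 h at 37 C. Agonist mode: compounds added and intracellular calcium fluorescence recorded kinetically for 2 min at 1 sec intervals.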
Assay [14] has as its target Muscarinic acetylcholine receptor M1 (Homo sapiens) (UniProt P11229). The assay can be described thus: Cholinergic receptor muscarinic 1 (CHRM1) small molecule antagonists, cell-based qHTS assay (AID 1963588). Note: nearly all actives have a fitted effect of over 40% in size. In short, it runs like this: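 CHRM1-CHO calcium-flux assay, antagonist mode. Cells were seeded 18 h, dye-loaded 1 h at 37 C and given compound for 5 min at RT, then acetylcholine was added at 50nM. FDSS fluorescence was read 3 min; 15 concentrations, three runs.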

For assay [15] the target is unchanged. In words: Cholinergic receptor muscarinic 1 (CHRM1) small molecule agonists, cell-based qHTS assay (AID 1963589). Note: nearly all actives have a fitted effect of over 35% in size. In short, it runs like this:
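Stable CHRM1-CHO cells (human receptor) were incubated 18 h, dye-loaded for 1 h at 37 C and exposed to test compounds for agonist activity, with calcium-dependent fluorescence followed kinetically.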

Assay [16] in a line: cAMP Responsive Elements (CRE) small molecule agonists, cell-based qHTS assay (AID 1963590). In short, it runs like this:
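FRET-based beta-lactamase readout (LiveBLAzer B/G, 2 h RT) quantified CRE activation in HEK 293T CRE-bla cells after 3 h treatment with DMSO-dissolved compounds.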

The nature of assay [17]: cAMP Responsive Elements (CRE) small molecule antagonists, cell-based qHTS assay (AID 1963591; active = well fitted inhibition curve with a large enough effect in the signal ratio in the repeat runs, not every such curve was filed as active; the % refers to the signal ratio). In short, it runs like this:
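qHTS in CRE-bla HEK 293T cells: compound in DMSO, then 0.25 uM NKH477 (final), 3 h at 37 °C/5% CO2; beta-lactamase FRET read-out after 2 h substrate incubation.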

Assay [18] deals with Beta-2 adrenergic receptor (Homo sapiens) (UniProt P07550). In words: Adrenergic beta2 receptor (ADRB2) small molecule antagonists, cell-based qHTS assay (AID 1963592). Note: series mostly up to about 92 µM; nearly all actives have a fitted effect of over 50% in size. In short, it runs like this:
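Cells (CHO, stable ADRB2 overexpression) incubated 18-20hr at 37C; compounds added from DMSO; agonist mix (1nM isoproterenol, 100uM IBMX, 25uM Ro-20-1724) added; 0.5hr RT; d2-cAMP and anti-cAMP-cryptate added; 1hr RT; 665/615 nm read.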

In assay [19] the target is D(2) dopamine receptor (Homo sapiens) (UniProt P14416). The assay can be described thus: Dopamine D2 receptor (DRD2) small molecule agonists, cell-based qHTS assay (AID 1963594). Note: nearly all actives have a fitted effect of over 35% in size. In short, it runs like this: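 HEK293 cells stably expressing human DRD2, pre-treated with PDE inhibitor Ro20-1724 (0.1 mM final) and compound 10 min at room temperature, then stimulated with NKH477 (200nM […]) for 30 min. cAMP read by HTRF (665/620 nm).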

Assay [20] shares this target. The assay can be described thus: Dopamine D2 receptor (DRD2) small molecule antagonists, cell-based qHTS assay (AID 1963595; active = well fitted inhibition curve with a large enough effect in the signal ratio in the repeat runs, with a control signal flat; the % refers to the signal ratio). In short, it runs like this: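 In this cell-based antagonist screen, compounds act for 10 min at room temperature before a 30 min challenge with 12 nM quinpirole and 200 nM NKH477. cAMP is quantified by HTRF competition in DRD2-HEK293 cells containing 0.1 mM Ro20-1724.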

Results filed as inconclusive are left out. The source made the active and inactive calls. Unless noted, calls come from the whole dose curve.

Sequence of Muscarinic acetylcholine receptor M1 (Homo sapiens) (P11229 whole entry, looked up): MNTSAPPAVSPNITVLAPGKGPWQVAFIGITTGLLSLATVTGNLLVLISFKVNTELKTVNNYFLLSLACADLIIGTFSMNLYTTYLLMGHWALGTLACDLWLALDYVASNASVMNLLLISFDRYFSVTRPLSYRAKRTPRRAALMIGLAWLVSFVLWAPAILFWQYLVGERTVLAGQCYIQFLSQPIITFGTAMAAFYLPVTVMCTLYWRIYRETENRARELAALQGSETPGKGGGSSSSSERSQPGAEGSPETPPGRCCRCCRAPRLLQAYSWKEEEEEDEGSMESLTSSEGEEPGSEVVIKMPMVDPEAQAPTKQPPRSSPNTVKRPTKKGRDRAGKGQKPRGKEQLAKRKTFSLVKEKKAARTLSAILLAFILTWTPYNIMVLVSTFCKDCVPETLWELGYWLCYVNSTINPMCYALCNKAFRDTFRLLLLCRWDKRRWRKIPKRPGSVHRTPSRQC
Sequence of Beta-2 adrenergic receptor (Homo sapiens) (P07550 whole entry, looked up): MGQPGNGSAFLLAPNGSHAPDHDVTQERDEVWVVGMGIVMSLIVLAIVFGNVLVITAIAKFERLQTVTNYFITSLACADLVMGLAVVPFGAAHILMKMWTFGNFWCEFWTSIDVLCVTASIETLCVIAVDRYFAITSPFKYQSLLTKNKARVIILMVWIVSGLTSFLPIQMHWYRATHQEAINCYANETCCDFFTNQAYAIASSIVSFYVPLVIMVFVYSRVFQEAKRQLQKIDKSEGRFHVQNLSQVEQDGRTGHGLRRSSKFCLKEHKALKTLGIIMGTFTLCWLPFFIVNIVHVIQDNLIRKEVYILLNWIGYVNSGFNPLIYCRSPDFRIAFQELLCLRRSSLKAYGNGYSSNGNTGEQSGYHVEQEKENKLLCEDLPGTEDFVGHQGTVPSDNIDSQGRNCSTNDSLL
Sequence of Gonadotropin-releasing hormone receptor (Homo sapiens) (P30968 whole entry, looked up): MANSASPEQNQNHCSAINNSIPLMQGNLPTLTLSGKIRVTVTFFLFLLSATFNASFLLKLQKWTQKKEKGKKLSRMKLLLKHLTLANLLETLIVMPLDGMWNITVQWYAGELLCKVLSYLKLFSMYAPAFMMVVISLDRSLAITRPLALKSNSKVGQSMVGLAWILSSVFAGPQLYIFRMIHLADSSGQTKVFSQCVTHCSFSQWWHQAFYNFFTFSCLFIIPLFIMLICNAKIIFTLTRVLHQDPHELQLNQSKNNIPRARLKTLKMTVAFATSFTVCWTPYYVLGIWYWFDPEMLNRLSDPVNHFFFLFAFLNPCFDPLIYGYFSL
Sequence of KiSS-1 receptor (Homo sapiens) (Q969F8 whole entry, looked up): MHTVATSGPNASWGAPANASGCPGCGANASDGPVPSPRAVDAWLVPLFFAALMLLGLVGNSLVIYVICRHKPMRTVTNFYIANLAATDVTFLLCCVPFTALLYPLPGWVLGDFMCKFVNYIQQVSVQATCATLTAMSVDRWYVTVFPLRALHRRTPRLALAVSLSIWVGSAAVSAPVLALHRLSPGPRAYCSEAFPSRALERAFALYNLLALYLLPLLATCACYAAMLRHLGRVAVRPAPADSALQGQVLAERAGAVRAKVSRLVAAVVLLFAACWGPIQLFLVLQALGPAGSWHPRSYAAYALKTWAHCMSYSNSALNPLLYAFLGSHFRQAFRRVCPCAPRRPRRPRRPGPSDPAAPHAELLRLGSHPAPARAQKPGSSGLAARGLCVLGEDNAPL
Sequence of D(2) dopamine receptor (Homo sapiens) (P14416 whole entry, looked up): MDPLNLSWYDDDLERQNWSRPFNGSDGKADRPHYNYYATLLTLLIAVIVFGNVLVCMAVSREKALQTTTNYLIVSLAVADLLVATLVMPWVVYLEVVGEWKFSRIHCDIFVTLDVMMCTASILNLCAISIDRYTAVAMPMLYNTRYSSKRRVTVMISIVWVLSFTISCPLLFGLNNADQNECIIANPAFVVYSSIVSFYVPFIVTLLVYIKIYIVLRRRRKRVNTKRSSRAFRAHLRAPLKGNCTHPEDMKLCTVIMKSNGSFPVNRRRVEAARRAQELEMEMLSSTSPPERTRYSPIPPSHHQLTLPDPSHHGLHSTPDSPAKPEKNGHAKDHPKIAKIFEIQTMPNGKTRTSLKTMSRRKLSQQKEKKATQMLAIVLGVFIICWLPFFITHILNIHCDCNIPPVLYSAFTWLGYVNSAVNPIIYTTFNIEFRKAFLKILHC
Sequence of 5-hydroxytryptamine receptor 2A (Homo sapiens) (P28223 whole entry, looked up): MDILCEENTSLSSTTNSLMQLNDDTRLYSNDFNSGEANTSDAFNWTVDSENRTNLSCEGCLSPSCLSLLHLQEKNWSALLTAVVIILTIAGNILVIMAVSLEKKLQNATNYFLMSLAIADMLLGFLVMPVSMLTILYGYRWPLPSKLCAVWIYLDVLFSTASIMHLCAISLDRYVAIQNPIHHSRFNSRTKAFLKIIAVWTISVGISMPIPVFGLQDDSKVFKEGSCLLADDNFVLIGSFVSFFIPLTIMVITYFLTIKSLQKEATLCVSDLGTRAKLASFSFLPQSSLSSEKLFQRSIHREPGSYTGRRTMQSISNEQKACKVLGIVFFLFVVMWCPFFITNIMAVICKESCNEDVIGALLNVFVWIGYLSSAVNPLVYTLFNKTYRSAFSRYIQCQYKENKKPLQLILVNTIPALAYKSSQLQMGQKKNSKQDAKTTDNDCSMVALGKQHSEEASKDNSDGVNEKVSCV

Consider `N#CC1(N=NC2(C#N)CCCCC2)CCCCC1`, for which the Potency entry in assay [1], in [2], in assay [3], in assay [4], in assay [5] and in [6] was “inactive” each time. Besides, the Potency result in assay [7], in [8], in [9], in assay [10], in assay [11] and in assay [12] was “inactive” throughout. Also, the Potency result in [13], in [14], in [15], in assay [16], in assay [17] and in [18] was “inactive” each time. Also, the Potency entry in [19] and in [20] was “inactive” in each case.
For the compound `N#CCC#N`, the Potency result in [1], in assay [3], in assay [4], in assay [5], in [6] and in [7] was “inactive” each time. Moreover, the Potency entry in [8], in assay [9], in [10], in assay [11], in assay [12] and in [13] was “inactive” throughout. The Potency entry in [14], in [15], in assay [16], in [17], in assay [18] and in assay [19] was “inactive” in each case. In addition, in assay [20], the Potency entry is “inactive”. In assay [2], the Potency is 61.1 µM (active).
Consider `CSc1nnc(C(C)(C)C)c(=O)n1N`, for which the Potency entry in assay [1], in assay [2], in assay [3], in assay [4], in assay [5] and in [6] was “inactive” throughout. Moreover, the Potency result in [7], in assay [8], in [9], in assay [10], in [11] and in [12] was “inactive” throughout. For the same compound, the Potency entry in [13], in assay [14], in [15], in [16], in assay [17] and in [18] was “inactive” each time. The Potency entry in assay [19] and in [20] was “inactive” each time.
As to `O=[N+]([O-])c1cc(Cl)ccc1Cl`, the Potency result in assay [1], in [2], in assay [3], in assay [4], in assay [5] and in assay [6] was “inactive” throughout. For the same compound, the Potency entry in assay [7], in assay [8], in assay [9], in assay [10], in assay [11] and in assay [12] was “inactive” in each case. Moreover, the Potency entry in [13], in [14], in assay [15], in assay [16], in [17] and in assay [18] was “inactive” throughout. For the same compound, the Potency result in assay [19] and in assay [20] was “inactive” in each case.
Take `CCN(CC)Cc1nccn1-c1ccc([N+](=O)[O-])cc1C(=O)c1ccccc1Cl`: the Potency entry in assay [1], in [2], in [3], in assay [4], in [5] and in assay [6] was “inactive” in each case. Moreover, the Potency result in assay [7], in assay [8], in assay [9], in assay [10], in [11] and in [12] was “inactive” each time. The Potency result in assay [13], in [14], in assay [15], in assay [16], in assay [17] and in assay [18] was “inactive” throughout. For the same compound, the Potency result in assay [19] and in [20] was “inactive” throughout.
For the compound `CCOC(=O)C1OC1(C)c1ccccc1` (stereo not given), the Potency result in assay [1], in assay [2], in [3], in assay [4], in [5] and in [6] was “inactive” in each case. Moreover, the Potency entry in [7], in assay [8], in [9], in [10], in assay [11] and in [12] was “inactive” in each case. Also, the Potency entry in assay [13], in assay [14], in assay [15], in assay [16], in assay [17] and in [18] was “inactive” throughout. Further, the Potency entry in [19] and in assay [20] was “inactive” in each case.
As to `CCCCc1c(C)nc(NCC)[nH]c1=O`, the Potency entry in [1], in [2], in assay [3], in assay [4], in assay [5] and in assay [6] was “inactive” each time. Also, the Potency result in assay [7], in assay [8], in [9], in assay [10], in assay [11] and in assay [12] was “inactive” throughout. In addition, the Potency entry in [13], in assay [14], in assay [15], in assay [16], in [17] and in assay [18] was “inactive” in each case. Moreover, the Potency entry in assay [19] and in assay [20] was “inactive” throughout.

These data come from PubChem BioAssay (Tox21).
